Results published in PubChem BioAssay (NCATS).
Records with an inconclusive call do not appear. Active and inactive are the calls of the source. Calls follow the shape of the dose curve; as a rule, active = well fitted cell-killing curve with a large enough effect; inconclusive = small, poorly fitted or top-dose-only effect, or effect the other way; inactive = flat fitted curve, though single readings scatter.

How the values were obtained:
Assay in all cases: Primary qHTS to identify gynecologic anti-cancer compounds using libraries of approved drugs and bioactive compounds (AID 1345084); also: nearly all actives have a fitted effect of over 55% in size
C33A = conditions: Gynecologic cancer cell panel viability, ATPlite luminescence, 48 h; series mostly up to 57.5 µM
Method in brief: (§1)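 Cytotoxicity screen measuring ATP content by luciferase luminescence. Each compound is applied at five concentrations for 48 h at 37 C with 5% CO2.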

CAOV3 = conditions: Gynecologic cancer cell panel viability, ATPlite luminescence, 48 h; series mostly up to 57.5 µM
Method in brief: as §1

CASKI = conditions: Gynecologic cancer cell panel viability, ATPlite luminescence, 48 h; series mostly up to 57.5 µM
Method in brief: as §1

Es-2 = conditions: Gynecologic cancer cell panel viability, ATPlite luminescence, 48 h; series mostly up to 57.5 µM
Method in brief: as §1

HeLa = conditions: Gynecologic cancer cell panel viability, ATPlite luminescence, 48 h; series mostly up to 57.5 µM
Method in brief: as §1

Hek293T = conditions: Gynecologic cancer cell panel viability, ATPlite luminescence, 48 h, control line for the selectivity index; series mostly up to 57.5 µM
Method in brief: as §1

JEG-3 = conditions: Gynecologic cancer cell panel viability, ATPlite luminescence, 48 h; series mostly up to 57.5 µM
Method in brief: as §1

OV90 = conditions: Gynecologic cancer cell panel viability, ATPlite luminescence, 48 h; series mostly up to 57.5 µM
Method in brief: as §1

PA-1 = conditions: Gynecologic cancer cell panel viability, ATPlite luminescence, 48 h; series mostly up to 57.5 µM
Method in brief: as §1

SKOV3 = conditions: Gynecologic cancer cell panel viability, ATPlite luminescence, 48 h; series mostly up to 57.5 µM
Method in brief: as §1

Tov-21-G = conditions: Gynecologic cancer cell panel viability, ATPlite luminescence, 48 h; series mostly up to 57.5 µM
Method in brief: as §1

Tov112D = conditions: Gynecologic cancer cell panel viability, ATPlite luminescence, 48 h; series mostly up to 57.5 µM
Method in brief: as §1
% is scaled to controls: 0 for no effect and ±100 for the full control effect.

CC1=CC(=O)[C@H]2C(C)(C)CCC[C@]2(C)[C@@]1(O)CO
inactive: Potency (C33A) | Potency (CAOV3) | Potency (CASKI) | Potency (Es-2) | Potency (HeLa) | Potency (Hek293T) | Potency (JEG-3) | Potency (OV90) | Potency (PA-1) | Potency (SKOV3) | Potency (Tov-21-G) | Potency (Tov112D)

COc1ccccc1NC(=O)OCC1CCN(C(=O)OC(C)(C)C)CC1
inactive: Potency (C33A) | Potency (CAOV3) | Potency (CASKI) | Potency (Es-2) | Potency (HeLa) | Potency (Hek293T) | Potency (JEG-3) | Potency (OV90) | Potency (PA-1) | Potency (SKOV3) | Potency (Tov-21-G) | Potency (Tov112D)

O=C1CSc2ccccc2N1Cc1cccc(C(F)(F)F)c1
inactive: Potency (C33A) | Potency (CAOV3) | Potency (CASKI) | Potency (Es-2) | Potency (HeLa) | Potency (Hek293T) | Potency (JEG-3) | Potency (OV90) | Potency (PA-1) | Potency (SKOV3) | Potency (Tov-21-G) | Potency (Tov112D)

COc1cc(/C=C/C(=O)OC[C@H]2O[C@@](CO)(O[C@H]3O[C@H](CO)[C@@H](O)[C@H](O)[C@H]3O)[C@@H](OC(=O)/C=C/c3ccc(O)c(OC)c3)[C@@H]2O)ccc1O
inactive: Potency (C33A) | Potency (CAOV3) | Potency (CASKI) | Potency (Es-2) | Potency (HeLa) | Potency (Hek293T) | Potency (JEG-3) | Potency (OV90) | Potency (PA-1) | Potency (SKOV3) | Potency (Tov-21-G) | Potency (Tov112D)

CC1=C(C(=O)O)/C(=C\CO[C@@H]2O[C@H](CO)[C@@H](O)[C@H](O)[C@H]2O)C(OC(=O)/C=C/c2ccc(O)cc2)C1 (some centres not stated)
inactive: Potency (C33A) | Potency (CAOV3) | Potency (CASKI) | Potency (Es-2) | Potency (HeLa) | Potency (Hek293T) | Potency (JEG-3) | Potency (OV90) | Potency (PA-1) | Potency (SKOV3) | Potency (Tov-21-G) | Potency (Tov112D)

COc1c2cc(c(O)c1OC)-c1cc(ccc1O)CCC(O)CCCC2 (configuration not stated)
inactive: Potency (C33A) | Potency (CAOV3) | Potency (CASKI) | Potency (Es-2) | Potency (HeLa) | Potency (Hek293T) | Potency (JEG-3) | Potency (OV90) | Potency (PA-1) | Potency (SKOV3) | Potency (Tov-21-G) | Potency (Tov112D)

CC(C)CC1NC(=O)C(C)NC(=O)C(CC(C)C)OC(=O)CCCNC1=O (configuration not stated)
inactive: Potency (C33A) | Potency (CAOV3) | Potency (CASKI) | Potency (Es-2) | Potency (HeLa) | Potency (Hek293T) | Potency (JEG-3) | Potency (OV90) | Potency (PA-1) | Potency (SKOV3) | Potency (Tov-21-G) | Potency (Tov112D)

C[C@H](N)C(=O)N[C@@H](Cc1ccc(O)cc1)C(=O)N1CCC[C@H]1C(=O)NCC(=O)N[C@@H](CCCCN)C(=O)N[C@@H](Cc1ccccc1)C(N)=O
inactive: activity change, negative = cytotoxicity (C33A) 10.6% [at 11.6 µM] | activity change, negative = cytotoxicity (CAOV3) 7.8% [at 11.6 µM] | activity change, negative = cytotoxicity (CASKI) 6.63% [at 11.6 µM] | activity change, negative = cytotoxicity (Es-2) 2.05% [at 11.6 µM] | activity change, negative = cytotoxicity (HeLa) 3.06% [at 11.6 µM] | activity change, negative = cytotoxicity (Hek293T) 13% [at 11.6 µM] | activity change, negative = cytotoxicity (JEG-3) 1.3% [at 11.6 µM] | activity change, negative = cytotoxicity (OV90) 1.27% [at 11.6 µM] | activity change, negative = cytotoxicity (PA-1) 3.5% [at 11.6 µM] | activity change, negative = cytotoxicity (SKOV3) 32.3% [at 11.6 µM] | activity change, negative = cytotoxicity (Tov-21-G) 1.95% [at 11.6 µM] | activity change, negative = cytotoxicity (Tov112D) 5.22% [at 11.6 µM]

O=C(O)[C@H](Cc1ccc(Nc2nccc3ccncc23)cc1)NC1=C(Br)C(=O)C12CCCCC2
inactive: Potency (C33A) | Potency (CAOV3) | Potency (CASKI) | Potency (Es-2) | Potency (HeLa) | Potency (Hek293T) | Potency (JEG-3) | Potency (OV90) | Potency (PA-1) | Potency (SKOV3) | Potency (Tov-21-G) | Potency (Tov112D)

CC1C(=O)CC2C3CCC(C(=O)O)C12CC3(C)CO (configuration not stated)
inactive: Potency (C33A) | Potency (CAOV3) | Potency (CASKI) | Potency (Es-2) | Potency (HeLa) | Potency (Hek293T) | Potency (JEG-3) | Potency (OV90) | Potency (PA-1) | Potency (SKOV3) | Potency (Tov-21-G) | Potency (Tov112D)

COc1ccc(C2COc3cc(O)ccc3C2)c(O)c1 (configuration not stated)
inactive: Potency (C33A) | Potency (CAOV3) | Potency (CASKI) | Potency (Es-2) | Potency (HeLa) | Potency (Hek293T) | Potency (JEG-3) | Potency (OV90) | Potency (PA-1) | Potency (SKOV3) | Potency (Tov-21-G) | Potency (Tov112D)

O=C(/C=C/c1ccc(O)cc1)OC1[C@H](O)CC(O)(C(=O)O)C[C@H]1O (some centres not stated)
inactive: Potency (C33A) | Potency (CAOV3) | Potency (CASKI) | Potency (Es-2) | Potency (HeLa) | Potency (Hek293T) | Potency (JEG-3) | Potency (OV90) | Potency (PA-1) | Potency (SKOV3) | Potency (Tov-21-G) | Potency (Tov112D)

CC(=O)O[C@H]1CC[C@@]2(C)C(CC[C@@H](C)[C@]23Cc2c(O)cc4c(c2O3)CN([C@@H](CCC(=O)O)C(=O)O)C4=O)C1(C)C (some centres not stated)
inactive: Potency (C33A) | Potency (CAOV3) | Potency (CASKI) | Potency (Es-2) | Potency (HeLa) | Potency (Hek293T) | Potency (JEG-3) | Potency (OV90) | Potency (PA-1) | Potency (SKOV3) | Potency (Tov-21-G) | Potency (Tov112D)

C/C1=C\CC[C@]2(C)O[C@@H]2[C@H](O)[C@H](C(C)C)[C@H](OC(=O)/C=C/c2ccccc2)C1
inactive: Potency (C33A) | Potency (CAOV3) | Potency (CASKI) | Potency (Es-2) | Potency (HeLa) | Potency (Hek293T) | Potency (JEG-3) | Potency (OV90) | Potency (PA-1) | Potency (SKOV3) | Potency (Tov-21-G) | Potency (Tov112D)

COc1ccc(Cl)c(Nc2nc3ccccc3nc2NS(=O)(=O)c2cccc(NC(=O)C(C)(C)N)c2)c1
inactive: Potency (C33A) | Potency (CAOV3) | Potency (CASKI) | Potency (Es-2) | Potency (HeLa) | Potency (Hek293T) | Potency (JEG-3) | Potency (OV90) | Potency (PA-1) | Potency (SKOV3) | Potency (Tov-21-G) | Potency (Tov112D)

CC(C)CC(=O)OC1OC=C(CO[C@@H]2O[C@H](CO)[C@@H](O)[C@H](O)[C@H]2O)C2CC(O)C(O)(CO)C12 (some centres not stated)
inactive: Potency (C33A) | Potency (CAOV3) | Potency (CASKI) | Potency (Es-2) | Potency (HeLa) | Potency (Hek293T) | Potency (JEG-3) | Potency (OV90) | Potency (PA-1) | Potency (SKOV3) | Potency (Tov-21-G) | Potency (Tov112D)
